Measured values from PubChem BioAssay AID1259336 (Sattelle Laboratory, UCL Respiratory, Division of Medicine, …, 2017).
Active and inactive are the calls of the source. Rule as the data show it: active = log2 fold change growth below about -1.8; inactive = the rest.

Assay: anthelmintic activity against nematode growth – whole organism, log2 fold change (AID 1259336);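 also: growth scored by imaging after five days at 20 °C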
Conditions: C. elegans growth, anthelmintic screen; hits give low values

log2 fold change growth, active:
Cc1cc(C(=O)Nc2ccc(-c3ccccc3)cc2)no1 -3.09

log2 fold change growth, inactive:
Cc1[nH]c2cc(F)cc(F)c2c(=O)c1-c1ccc(Oc2ccc(OC(F)(F)F)cc2)cc1 -0.247, Cc1cnc(CCNC(=O)c2cc(-c3ccc(Cl)cc3)cs2)[nH]1 -0.147, C[C@H](C(N)=O)N1CCCC[C@@H]1c1ccc(OCc2cccc(F)c2)cc1 -0.0568, C[C@@H](C(=O)Nc1ccc2oc(-c3ccncc3)nc2c1)c1ccccc1 0.0616, O=C(Nc1ccnc(-c2cccnc2)n1)c1cc(C(F)(F)F)cc(C(F)(F)F)c1 0.327, Cc1nnc(NCc2cccc(Cl)c2)c2ccccc12 0.138, O=C1Nc2ccc(Br)cc2[C@@]12NCCc1c2[nH]c2ccccc12 -0.19, CC(C)(C)c1cnc(NC(=O)c2ccccc2O)s1 0.155, O=C(N[C@H](Cc1ccccc1)C(=O)Nc1ccccc1N1CCOCC1)c1cccs1 0.306, CC(C)(C)C1CCC(CC2=C(O)c3ccccc3C(=O)C2=O)CC1 (stereo not drawn) -0.0767, c1cc(C2=NCCN2)cc(-c2cc(-c3ccc(C4=NCCN4)cc3)no2)c1 0.193, COc1cccn2c(C(=O)N3CCCCC3)c(C(F)(F)F)nc12 0.258, O=C(NCc1ccoc1)N1CCN(Cc2ccc3c(c2)OCO3)CC1 0.212, C[C@H]1COc2c(N3CCN(C)CC3)c(F)cc3c(=O)c(C(=O)O)cn1c23 0.473, CNC(=O)c1nn(C)c2c1C(C)(C)Cc1cnc(Nc3ccc(N4CCN(C)CC4)cc3)nc1-2 0.103, CC(=O)Nc1ccc(NC(=O)c2cc(-c3cc(Cl)ccc3O)n[nH]2)cc1 0.254, CCOc1ccc2cc(-c3nn(C(C)(C)C)c(N)c3C(N)=O)cnc2c1 -0.647, FC(F)(F)c1cc(NCCc2ccccc2)nc(-c2ccccn2)n1 -0.968, C[C@@H]1[C@H](O)[C@@H](C)C=CC=CC=CC=CC=CC=CC=C[C@H](O[C@@H]2O[C@H](C)[C@@H](O)[C@H](N)[C@@H]2O)C[C@@H]2O[C@](O)(C[C@@H](O)C[C@@H](O)[C@H](O)CC[C@H](O)C[C@@H](O)CC(=O)O[C@H]1C)C[C@H](O)[C@H]2C(=O)O 0.0153, Cc1nc(-c2ccccn2)nc(N(C)CCc2ccccc2)c1Cl -0.0752, CCCS(=O)(=O)N1CCC(CO)(Cc2ccccc2C(F)(F)F)CC1 0.357, CC(C)(C)c1cc(C(=O)Nc2cccnc2)cc(C(=O)Nc2cccnc2)c1 0.00293, COc1cc(OC)cc(C(=O)NC[C@H]2Cc3cc(Cl)cc(-c4ccncc4)c3O2)c1 -1.17, COc1ccc(C2=NN(C3CCCCCC3)C(=O)[C@@H]3CC=CC[C@H]23)cc1OCCCCOc1ccc(-c2nn[nH]n2)cc1 -0.0946, CC[C@H](Sc1nc2ccccc2o1)C(=O)Nc1nccs1 -0.397, CS(=O)(=O)N1CCC(CCn2nc(Cc3cccc4ccccc34)c3c(N)ncnc32)CC1 -1.16, COc1ccc(CN2CCOc3ccc([C@@](C)(O)CN(C)C)cc3C2)cc1C 0.162, CC(C)(C)c1cc(C(=O)N2CCN(c3nccnc3C#N)CC2)n(Cc2ccccc2)n1 -0.0659, CCc1c(C)nc(-n2nc(C)cc2NC(=O)c2ccccc2SC)[nH]c1=O -0.0348, Nc1ccc2ncnc(Nc3ccc(OCc4cccc(F)c4)c(Cl)c3)c2c1 -0.0667, Nc1cccnc1Nc1ccc(Cl)cc1 0.497, O=C(c1ccc(NCCO)cc1)C1C[C@H]1c1ccc(Cl)cc1 (stereo partly drawn) -0.319, Cc1nc(-c2cccc(NCc3ccccc3)c2)[nH]c1C 0.123, CS(=O)(=O)Cc1nc2ccccc2oc1=O -0.133, Cc1[nH]n2c(=O)c3c(nc2c1-c1ccc(F)cc1)CCCC3 -0.19, Cc1nnc(NC(=O)c2cn(-c3ccccc3)nc2-c2ccccc2C)o1 -0.302, Cc1nc(-c2ccccn2)nc(NCCc2ccc(S(C)(=O)=O)cc2)c1Cl -0.702
